Measured values reported in the supplement of paper PMC10849652.
Of roughly 8,800 targets only a part is listed; those with a hit were picked by preference. About 0.5% of all pairs of compound and target were hits.

Tests used:
Test in all cases: log2 fold change, soluble protein after heating vs DMSO (PISA); higher = thermal stabilisation; K562 lysate, 10 uM; active = over 0.2 and 3.5 SD of the protein, either way, in both replicates (recomputed)
[1] = compound: C#Cc1cccc(Nc2ncnc3cc(OCCOC)c(OCCOC)cc23)c1 [erlotinib]
Outline: (§1)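 Pellets of K562 cells were dounce-homogenised in PBS pH 7.4 with 1 mM MgCl2, and the crude extract was held at 1 mg/mL protein for a 30 min treatment with 10 μM compound. Aliquots were heated for 3 min over 48°C-58°C and pooled before NP-40 was added to 0.5% at 4°C. The supernatant from 21,000xg for 90 min was quantified by TMTpro 16plex LC-MS/MS with channel sums equalised. Values are reported from duplicates as log-two fold change in thermal stability relative to solvent controls.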

[2] = compound: C/C(=N\NC(=O)C1=CC(=CC=C1)S(=O)(=O)N2CCOCC2)/C3=C(C=CC(=C3)Cl)O
Outline: as §1

[3] = compound: C1=CC(=CC=C1C2=NC3=C(N2)C=C(C=C3)C(=O)N)OC4=CC=C(C=C4)Cl
Outline: as §1

[4] = compound: C1=CC2=C(C=CC(=C2)/C=C\3/C(=O)NC(=NCC4=CC=CS4)S3)N=C1
Outline: as §1

[5] = compound: C1=CC2=NC=CN=C2C=C1/C=C/3\C(=O)NC(=O)S3
Outline: as §1

[6] = compound: C1=CC=C(C=C1)C2=NC(=C(N2)C3=CC=NC=C3)C4=CC(=C(C=C4)Cl)O
Outline: as §1

[7] = compound: C1=CC=C2C(=C1)C3=NNC4=CC=CC(=C43)C2=O
Outline: as §1

[8] = compound: C1CCN(C1)C(=O)NC2=CC=CC(=C2)NC3=NC=C(C(=N3)NCCC4=CN=CN4)Br
Outline: as §1

[9] = compound: C1CN(CCC1(CC2=CC=C(C=C2)Cl)N)C3=NC=NC4=C3C=CN4
Outline: as §1

[10] = compound: C1COCCN1CCN2C3=CC=CC=C3N=C2NC(=O)C4=CC(=CC=C4)[N+](=O)[O-] [IRAK-1-4 Inhibitor I]
Outline: as §1

[11] = compound: C=CC(=O)N1CCC[C@@H](n2nc(-c3ccc(Oc4ccccc4)cc3)c3c(N)ncnc32)C1 [ibrutinib]
Outline: as §1

[12] = compound: CC(=O)c1cnc2ccc(-c3cc(Cl)c(O)c(Cl)c3)nc2c1N[C@H]1CC[C@H](CN(C)C)CC1
Outline: as §1

[13] = compound: CC(C)(C)Cn1c(N)nc2ccc(-c3[nH]c(C(C)(C)C)nc3-c3ccc(F)cc3)nc21 [ralimetinib]
Outline: as §1

[14] = compound: CC(C)(O)CC(=O)NCCn1ccc2ncnc(Nc3ccc(Oc4cccc(C(F)(F)F)c4)c(Cl)c3)c21
Outline: as §1

[15] = compound: CC(C)C1=C2N=C(C=C(N2N=C1)NCC3=CC=CC=C3)NCCCCCCN
Outline: as §1

[16] = compound: CC1=C(C(CC(=O)N1)C2=CC=C(C=C2)C(F)(F)F)C(=O)NC3=C(C=C4C(=C3)C=NN4)F
Outline: as §1

[17] = compound: CC1=C(C2=C(C=C1)C(=O)C3=CC=CC=C3N2CCCN)C
Outline: as §1

[18] = compound: CC1=C(C=C(C=C1)NC(=O)C2=CC(=CC=C2)C(C)(C)C#N)NC3=CC4=C(C=C3)N=CN(C4=O)C
Outline: as §1

[19] = compound: CC1=C(C=C(C=C1)NC(=O)C2=CC(=CC=C2)N(C)C)NC(=O)C3=CC=C(C=C3)O
Outline: as §1

[20] = compound: CC1=CC=C(C=C1)SC2=C3C=C(SC3=CN=C2)C(=O)N
Outline: as §1

Measured: log2 fold change

REXO4 (UniProt Q9GZR2)
UniProt Q9GZR2, sequence (Q9GZR2 whole entry, looked up): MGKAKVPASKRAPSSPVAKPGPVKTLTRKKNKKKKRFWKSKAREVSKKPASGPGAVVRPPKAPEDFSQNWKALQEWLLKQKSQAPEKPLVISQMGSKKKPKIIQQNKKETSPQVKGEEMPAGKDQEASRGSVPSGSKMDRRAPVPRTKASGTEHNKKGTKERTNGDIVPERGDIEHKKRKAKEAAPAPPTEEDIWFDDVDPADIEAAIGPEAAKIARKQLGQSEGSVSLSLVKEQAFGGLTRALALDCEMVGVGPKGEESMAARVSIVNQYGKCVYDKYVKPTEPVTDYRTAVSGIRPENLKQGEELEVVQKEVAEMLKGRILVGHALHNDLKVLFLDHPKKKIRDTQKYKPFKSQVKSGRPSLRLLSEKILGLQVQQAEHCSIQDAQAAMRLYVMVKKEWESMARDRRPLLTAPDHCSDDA
inactive: [1] -0.041 | [2] -0.195 | [3] -0.041 | [4] -0.084 | [5] -0.052 | [6] 0.027 | [7] -0.033 | [8] -0.022 | [9] 0.003 | [10] -0.027 | [11] 0.014 | [12] 0.027 | [13] 0.021 | [14] 0.074 | [15] -0.024 | [16] 0.023 | [17] -0.053 | [18] -0.043 | [19] 0.056 | [20] 0.008

RIC1 (UniProt Q4ADV7)
UniProt Q4ADV7, sequence (Q4ADV7 whole entry, looked up): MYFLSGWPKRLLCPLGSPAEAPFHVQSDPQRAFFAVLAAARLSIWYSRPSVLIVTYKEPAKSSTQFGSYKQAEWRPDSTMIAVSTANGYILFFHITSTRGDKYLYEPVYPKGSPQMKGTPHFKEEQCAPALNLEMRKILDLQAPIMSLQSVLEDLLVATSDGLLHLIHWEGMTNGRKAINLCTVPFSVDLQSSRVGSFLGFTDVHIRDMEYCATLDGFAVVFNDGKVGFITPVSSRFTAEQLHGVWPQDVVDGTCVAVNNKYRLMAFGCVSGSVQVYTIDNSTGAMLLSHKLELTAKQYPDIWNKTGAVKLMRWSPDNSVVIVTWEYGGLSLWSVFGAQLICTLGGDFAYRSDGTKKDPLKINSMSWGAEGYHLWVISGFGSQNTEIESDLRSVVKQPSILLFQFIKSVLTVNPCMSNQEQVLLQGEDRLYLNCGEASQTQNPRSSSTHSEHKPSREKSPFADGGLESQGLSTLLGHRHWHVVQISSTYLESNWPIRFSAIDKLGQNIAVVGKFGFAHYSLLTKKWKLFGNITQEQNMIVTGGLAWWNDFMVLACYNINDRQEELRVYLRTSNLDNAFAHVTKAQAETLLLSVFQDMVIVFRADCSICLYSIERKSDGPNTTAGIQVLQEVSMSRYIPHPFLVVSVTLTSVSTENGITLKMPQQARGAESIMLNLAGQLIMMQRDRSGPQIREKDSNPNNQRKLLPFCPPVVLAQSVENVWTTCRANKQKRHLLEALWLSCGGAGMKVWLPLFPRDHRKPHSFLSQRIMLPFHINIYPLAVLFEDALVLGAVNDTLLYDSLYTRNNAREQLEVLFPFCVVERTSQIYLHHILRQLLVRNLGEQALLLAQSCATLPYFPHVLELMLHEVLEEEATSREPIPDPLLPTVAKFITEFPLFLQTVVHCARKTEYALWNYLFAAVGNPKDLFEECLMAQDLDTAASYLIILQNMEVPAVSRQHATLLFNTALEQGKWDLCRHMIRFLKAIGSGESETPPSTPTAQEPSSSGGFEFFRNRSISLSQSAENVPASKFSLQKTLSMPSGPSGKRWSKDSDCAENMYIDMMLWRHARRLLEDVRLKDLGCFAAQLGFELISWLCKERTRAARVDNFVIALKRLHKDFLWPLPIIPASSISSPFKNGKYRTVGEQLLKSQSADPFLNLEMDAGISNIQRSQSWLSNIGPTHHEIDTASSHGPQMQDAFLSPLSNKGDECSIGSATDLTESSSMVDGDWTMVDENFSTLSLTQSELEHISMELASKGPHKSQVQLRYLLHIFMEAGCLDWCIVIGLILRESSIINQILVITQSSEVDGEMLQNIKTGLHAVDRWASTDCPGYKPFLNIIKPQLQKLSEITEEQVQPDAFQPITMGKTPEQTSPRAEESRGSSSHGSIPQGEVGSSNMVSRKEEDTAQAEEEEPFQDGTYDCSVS
inactive: [1] 0 | [2] -0.239 | [3] -0.074 | [4] 0.025 | [5] -0.176 | [6] 0.044 | [7] 0.035 | [8] 0.038 | [9] 0.057 | [10] 0.022 | [11] -0.129 | [12] -0.052 | [13] 0.046 | [14] -0.074 | [15] 0.038 | [16] -0.032 | [17] -0.065 | [18] 0.113 | [19] 0.027 | [20] -0.006

RPL8 (UniProt P62917)
inactive: [1] 0.001 | [2] -0.307 | [3] -0.024 | [4] -0.025 | [5] -0.026 | [6] 0.007 | [7] 0.109 | [8] 0.019 | [9] -0.085 | [10] -0.005 | [11] 0.031 | [12] 0.007 | [13] 0.01 | [14] -0.002 | [15] -0.008 | [16] 0.012 | [17] -0.045 | [18] -0.076 | [19] -0.013 | [20] 0.011

RPL36AL (UniProt Q969Q0)
inactive: [1] -0.036 | [2] -0.098 | [3] -0.012 | [4] 0.061 | [5] -0.029 | [6] 0.029 | [7] 0.048 | [8] 0.049 | [9] -0.05 | [10] -0.109 | [11] -0.038 | [12] 0.004 | [13] -0.018 | [14] 0.088 | [15] -0.004 | [16] -0.001 | [17] 0.068 | [18] -0.038 | [19] 0.013 | [20] 0.052

REL isoform 2 (UniProt Q04864)
UniProt Q04864, sequence (Q04864 whole entry, looked up): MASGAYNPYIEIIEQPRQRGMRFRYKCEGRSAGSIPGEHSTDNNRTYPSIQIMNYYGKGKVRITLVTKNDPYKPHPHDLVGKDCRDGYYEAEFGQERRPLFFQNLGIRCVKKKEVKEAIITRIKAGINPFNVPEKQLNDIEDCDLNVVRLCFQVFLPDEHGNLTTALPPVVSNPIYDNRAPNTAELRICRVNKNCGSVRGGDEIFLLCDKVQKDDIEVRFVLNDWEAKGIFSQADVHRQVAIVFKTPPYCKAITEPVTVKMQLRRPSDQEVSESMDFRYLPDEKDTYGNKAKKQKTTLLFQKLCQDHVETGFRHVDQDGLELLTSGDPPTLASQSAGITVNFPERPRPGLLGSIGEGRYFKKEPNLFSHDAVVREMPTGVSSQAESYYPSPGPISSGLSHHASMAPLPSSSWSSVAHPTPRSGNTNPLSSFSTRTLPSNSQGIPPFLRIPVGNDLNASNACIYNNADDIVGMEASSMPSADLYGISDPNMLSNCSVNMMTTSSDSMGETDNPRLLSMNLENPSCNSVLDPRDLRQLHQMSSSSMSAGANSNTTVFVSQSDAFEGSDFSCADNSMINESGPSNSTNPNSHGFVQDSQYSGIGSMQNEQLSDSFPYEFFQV
inactive: [1] 0.022 | [2] -0.005 | [3] -0.048 | [4] 0.016 | [5] -0.017 | [6] 0.037 | [7] -0.019 | [8] -0.011 | [9] -0.02 | [10] 0.019 | [11] 0.032 | [12] 0.015 | [13] 0.06 | [14] -0.003 | [15] 0.005 | [16] -0.018 | [17] 0.038 | [18] 0.022 | [19] -0.023 | [20] 0.049

RNPS1 (UniProt Q15287)
inactive: [1] -0.008 | [2] -0.105 | [3] 0.025 | [4] -0.151 | [5] -0.005 | [6] -0.006 | [7] 0.027 | [8] -0.016 | [9] -0.073 | [10] 0.023 | [11] 0.04 | [12] 0.042 | [13] 0.007 | [14] 0.006 | [15] 0.005 | [16] 0.138 | [17] 0.003 | [18] -0.057 | [19] -0.032 | [20] -0.032

RPN2 (UniProt P04844)
UniProt P04844, sequence (P04844 whole entry, looked up): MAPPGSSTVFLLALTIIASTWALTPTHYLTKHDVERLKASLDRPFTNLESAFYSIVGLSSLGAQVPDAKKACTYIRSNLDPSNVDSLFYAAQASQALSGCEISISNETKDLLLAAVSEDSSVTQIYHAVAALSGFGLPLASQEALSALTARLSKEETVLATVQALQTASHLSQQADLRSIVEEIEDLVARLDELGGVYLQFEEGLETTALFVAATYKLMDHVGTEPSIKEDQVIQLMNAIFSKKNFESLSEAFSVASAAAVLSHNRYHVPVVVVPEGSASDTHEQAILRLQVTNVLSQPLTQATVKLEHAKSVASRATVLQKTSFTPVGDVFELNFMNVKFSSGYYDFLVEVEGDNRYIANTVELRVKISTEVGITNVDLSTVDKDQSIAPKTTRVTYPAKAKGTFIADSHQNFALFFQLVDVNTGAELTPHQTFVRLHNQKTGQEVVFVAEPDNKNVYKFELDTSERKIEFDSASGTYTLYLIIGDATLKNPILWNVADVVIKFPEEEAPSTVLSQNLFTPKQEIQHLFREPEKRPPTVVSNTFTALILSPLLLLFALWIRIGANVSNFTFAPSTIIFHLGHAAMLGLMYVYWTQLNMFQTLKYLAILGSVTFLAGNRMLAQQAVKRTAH
inactive: [1] 0 | [2] 0.014 | [3] -0.055 | [4] 0.022 | [5] 0.021 | [6] 0 | [7] -0.049 | [8] -0.007 | [9] 0.006 | [10] 0.007 | [11] -0.008 | [12] 0.014 | [13] -0.004 | [14] -0.035 | [15] -0.021 | [16] 0.008 | [17] 0.021 | [18] -0.011 | [19] -0.015 | [20] -0.017

RPL27 (UniProt P61353)
inactive: [1] 0.002 | [2] -0.02 | [3] -0.04 | [4] -0.033 | [5] 0.011 | [6] 0.011 | [7] 0.03 | [8] 0.052 | [9] -0.014 | [10] -0.014 | [11] 0.037 | [12] -0.014 | [13] -0.025 | [14] -0.018 | [15] -0.01 | [16] -0.067 | [17] -0.051 | [18] 0 | [19] -0.01 | [20] 0.014

SEC24D isoform 2 (UniProt O94855)
inactive: [1] 0.016 | [2] 0.04 | [3] 0.012 | [4] 0.008 | [5] 0.032 | [6] 0.022 | [7] 0.001 | [8] -0.013 | [9] 0.004 | [10] -0.002 | [11] 0.005 | [12] -0.024 | [13] 0.01 | [14] -0.018 | [15] 0 | [16] -0.009 | [17] -0.011 | [18] 0.019 | [19] -0.035 | [20] 0.023

RPS29 (UniProt P62273)
inactive: [1] 0.088 | [2] 0.023 | [3] 0.018 | [4] -0.064 | [5] -0.026 | [6] 0.017 | [7] 0.051 | [8] 0.018 | [9] -0.037 | [10] 0.046 | [11] 0.002 | [12] 0.025 | [13] -0.138 | [14] 0.03 | [15] -0.109 | [16] 0.086 | [17] -0.093 | [18] -0.108 | [19] -0.068 | [20] 0.058

RNASEL (UniProt Q05823)
inactive: [1] 0.103 | [2] -0.025 | [3] -0.019 | [4] -0.01 | [5] 0.099 | [6] 0.009 | [7] -0.062 | [8] -0.031 | [9] 0.005 | [10] 0.006 | [11] -0.072 | [12] -0.033 | [13] 0.037 | [14] -0.034 | [15] 0 | [16] -0.023 | [17] 0.001 | [18] 0.01 | [19] 0.013 | [20] 0.027

RANBP6 (UniProt O60518)
UniProt O60518, sequence (O60518 whole entry, looked up): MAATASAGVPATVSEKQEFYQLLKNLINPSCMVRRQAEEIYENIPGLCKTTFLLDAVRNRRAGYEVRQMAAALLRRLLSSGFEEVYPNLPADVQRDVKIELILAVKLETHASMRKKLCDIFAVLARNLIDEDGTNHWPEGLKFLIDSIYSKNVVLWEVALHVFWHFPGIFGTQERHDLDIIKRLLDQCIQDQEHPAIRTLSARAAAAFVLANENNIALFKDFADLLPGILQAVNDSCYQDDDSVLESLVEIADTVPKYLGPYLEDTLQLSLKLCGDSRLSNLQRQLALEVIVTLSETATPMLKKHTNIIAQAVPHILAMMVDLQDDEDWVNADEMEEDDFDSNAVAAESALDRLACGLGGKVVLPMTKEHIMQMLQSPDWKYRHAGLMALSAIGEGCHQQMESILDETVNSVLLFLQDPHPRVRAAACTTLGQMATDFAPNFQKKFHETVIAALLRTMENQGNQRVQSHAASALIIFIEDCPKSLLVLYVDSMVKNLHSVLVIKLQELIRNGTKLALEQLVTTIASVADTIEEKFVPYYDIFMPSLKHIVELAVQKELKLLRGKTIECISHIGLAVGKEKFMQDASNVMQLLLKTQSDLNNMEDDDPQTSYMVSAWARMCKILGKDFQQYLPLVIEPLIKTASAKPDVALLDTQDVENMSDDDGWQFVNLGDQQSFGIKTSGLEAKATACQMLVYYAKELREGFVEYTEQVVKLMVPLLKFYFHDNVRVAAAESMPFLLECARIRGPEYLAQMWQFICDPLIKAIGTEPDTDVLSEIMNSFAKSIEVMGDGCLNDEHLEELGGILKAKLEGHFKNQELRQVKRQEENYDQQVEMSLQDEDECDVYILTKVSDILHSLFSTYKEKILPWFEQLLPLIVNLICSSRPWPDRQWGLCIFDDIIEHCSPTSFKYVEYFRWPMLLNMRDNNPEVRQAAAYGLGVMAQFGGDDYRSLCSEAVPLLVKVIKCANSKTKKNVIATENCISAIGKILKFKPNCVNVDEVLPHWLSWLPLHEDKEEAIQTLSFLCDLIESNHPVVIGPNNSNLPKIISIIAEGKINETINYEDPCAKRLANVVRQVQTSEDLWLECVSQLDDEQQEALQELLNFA
inactive: [1] 0.045 | [2] -0.043 | [3] -0.003 | [4] -0.034 | [5] 0.061 | [6] 0.027 | [7] 0.021 | [8] 0.044 | [9] -0.019 | [10] 0.04 | [11] -0.034 | [12] -0.05 | [13] 0.025 | [14] -0.066 | [15] -0.034 | [16] -0.005 | [17] -0.017 | [18] -0.009 | [19] 0.026 | [20] 0.009

SCML2 (UniProt Q9UQR0)
inactive: [1] 0.021 | [2] 0.038 | [3] 0.019 | [4] 0.068 | [5] -0.046 | [6] 0 | [7] -0.028 | [8] -0.003 | [9] 0.043 | [10] -0.01 | [11] -0.011 | [12] 0.028 | [13] 0.004 | [14] 0.034 | [15] -0.011 | [16] 0.011 | [17] -0.012 | [18] -0.015 | [19] -0.006 | [20] 0.109

RHAG (UniProt Q02094)
UniProt Q02094, sequence (Q02094 whole entry, looked up): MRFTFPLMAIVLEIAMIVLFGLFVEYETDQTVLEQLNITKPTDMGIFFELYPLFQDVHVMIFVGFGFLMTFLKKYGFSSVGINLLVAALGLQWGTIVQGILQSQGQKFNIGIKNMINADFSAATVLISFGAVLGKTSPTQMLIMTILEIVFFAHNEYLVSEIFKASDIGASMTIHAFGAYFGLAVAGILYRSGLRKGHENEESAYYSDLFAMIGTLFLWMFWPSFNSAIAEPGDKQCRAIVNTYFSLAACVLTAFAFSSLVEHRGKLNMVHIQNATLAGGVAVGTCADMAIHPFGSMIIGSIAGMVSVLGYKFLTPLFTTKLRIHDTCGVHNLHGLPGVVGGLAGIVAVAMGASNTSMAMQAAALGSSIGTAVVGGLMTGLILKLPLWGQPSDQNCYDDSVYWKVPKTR
inactive: [1] 0.017 | [2] -0.123 | [3] -0.087 | [4] 0.086 | [5] -0.007 | [6] -0.012 | [7] -0.145 | [8] -0.126 | [9] -0.014 | [10] 0.081 | [11] 0.004 | [12] -0.035 | [13] -0.001 | [14] -0.068 | [15] 0.042 | [16] 0.09 | [17] -0.056 | [18] 0.08 | [19] 0.008 | [20] -0.003

RAB27A (UniProt P51159)
UniProt P51159, sequence (P51159 whole entry, looked up): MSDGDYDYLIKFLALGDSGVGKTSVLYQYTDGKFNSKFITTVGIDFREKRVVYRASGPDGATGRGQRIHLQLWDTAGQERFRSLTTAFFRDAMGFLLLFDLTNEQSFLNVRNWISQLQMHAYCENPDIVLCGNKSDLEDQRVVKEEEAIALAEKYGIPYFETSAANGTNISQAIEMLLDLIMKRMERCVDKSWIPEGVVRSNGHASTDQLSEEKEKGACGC
inactive: [1] -0.045 | [2] 0.023 | [3] -0.014 | [4] 0.009 | [5] -0.009 | [6] -0.003 | [7] -0.025 | [8] -0.031 | [9] -0.015 | [10] -0.049 | [11] -0.011 | [12] -0.035 | [13] 0.074 | [14] 0.033 | [15] -0.054 | [16] -0.044 | [17] 0.047 | [18] -0.057 | [19] 0.006 | [20] -0.026

RAB3IL1 (UniProt E9PK89)
inactive: [1] -0.016 | [2] -0.075 | [3] 0.124 | [4] 0.013 | [5] -0.048 | [6] -0.04 | [7] 0.093 | [8] -0.034 | [9] -0.12 | [10] 0.109 | [11] 0.066 | [12] 0.045 | [13] -0.028 | [14] -0.08 | [15] -0.069 | [16] 0.052 | [17] 0.071 | [18] 0.025 | [19] 0.135 | [20] -0.031
